Calls of active or inactive are those of the source.

The values below come from PubChem BioAssay.

Test [1] has as its system Plasmodium falciparum Sir2 (PF13_0152, Sir2A). The test can be described thus: Plasmodium falciparum Sir2A binding compounds – biochemical, small-molecule microarray, 635 nm fluorescence, primary screen (AID 1098).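 Note: score merges spot fluorescence intensity with its signal-to-noise ratio.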 The note with it: fluorescence 635 nm, higher = more signal.
Test [2] in a line: probe aDKK1 binding to arrayed compounds – biochemical, biotinylated probe, 635/667 nm fluorescence, primary screen (AID 1099).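 Note: score merges 667nm spot fluorescence with signal to noise across triplicate slides.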 The note with it: small-molecule microarray, higher = more signal.
Test [3] can be described thus: probe aCHRDL2 binding to arrayed compounds – biochemical, biotinylated probe, 635/667 nm fluorescence, primary screen (AID 1100). The note with it: small-molecule microarray, higher = more signal.
The nature of test [4]: change in splice reporter luminescence, either direction, cell-based, HEK293, spliceosome inhibition project, primary screen (AID 1101).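 Note: HEK293 cells carrying a splicing-competent luciferase reporter gene; test concentration not given here.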 The note with it: HEK293 splicing luciferase reporter, 24 h, higher = more signal, called active from +8 up or from −8 down.
Test [5] concerns the target Fibroblast growth factor 10 (Homo sapiens) (UniProt O15520). Put plainly: compounds binding fibroblast growth factor 10 – biochemical, small-molecule microarray, 635 nm fluorescence, primary screen (AID 1102). To be noted: FGF10 binding, fluorescence 635 nm, higher = more signal.
Test [6] concerns glycogen synthase kinase-3 (GSK3A per assay name; protocol says GSK3B). The test can be described thus: compounds binding glycogen synthase kinase-3 – biochemical, small-molecule microarray, 635 nm fluorescence, GSK3A, primary screen (AID 1103). Note: the record names both GSK3A and GSK3B. The note with it: fluorescence 635 nm, higher = more signal.
The target in test [7] is Epidermal growth factor receptor (Homo sapiens) (UniProt P00533). Put plainly: compounds binding epidermal growth factor receptor – biochemical, small-molecule microarray, 635 nm fluorescence, primary screen (AID 1104).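 Note: score merges 667 nm emission intensity with spot signal to noise over triplicate slides.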 To be noted: EGFR binding, higher = more signal.
Test [8] addresses Follistatin-related protein 3 (Homo sapiens) (UniProt O95633). Put plainly: compounds binding follistatin-related protein 3 – biochemical, small-molecule microarray, 635 nm fluorescence, primary screen (AID 1105).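 Note: score merges emission near 667 nm and signal to noise per printed spot across three slides.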 To be noted: FSTL3 binding, higher = more signal.
Test [9] deals with Dickkopf-related protein 1 (Homo sapiens) (UniProt O94907). Put plainly: small molecules binding DKK1 protein – biochemical, small-molecule microarray, 635 nm fluorescence scan, primary screen (AID 1106).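 Note: score merges emission near 667 nm with signal to noise over three replicate slides.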 The note with it: higher = more signal.
In test [10] the test system is Inhibin beta A chain (activin A). Put plainly: small molecules binding activin A – biochemical, small-molecule microarray, 635 nm fluorescence scan, primary screen (AID 1107).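 Note: mouse activin A protein probed at 4.33 µg/mL on printed slides; score merges bound-protein fluorescence near 667 nm with spot signal-to-noise.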 To be noted: INHBA, higher = more signal.
For test [11], the system named is Human papillomavirus type 1a protein E7 (residues 44-93). Put plainly: small molecules binding HPV E7 44-93 – biochemical, small-molecule microarray, residues 44-93, 635 nm fluorescence, primary screen (AID 1108).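 Note: E7 fragment applied at 1 µg/mL in TBST for 1 h at 4 C; score combines spot fluorescence with its signal to noise ratio.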 The note with it: fluorescence 635 nm, higher = more signal.
Test [12] is described as follows: hepatitis C replication reporter changes, two-sided – Huh7 cells, luciferase reporter, HCV replication inhibitor project, primary screen (AID 1109).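 Note: huh7 hepatoma cells harbouring a luciferase neomycin HCV replicon reporter; luciferase luminescence as measure of HCV replicon replication; test concentration not given here.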 To be noted: Huh7 HCV replicon luciferase reporter, 48 h; higher = more signal. A general note: In a reporter assay the amount or activity of a reporter protein is the signal.
The target in test [13] is Left-right determination factor 2 (Homo sapiens) (UniProt O00292). Put plainly: small molecules binding LEFTY2 protein – biochemical, small-molecule microarray, 635 nm fluorescence scan, primary screen (AID 1110). The note with it: higher = more signal.
Test [14] deals with Calmodulin-1 (Homo sapiens) (UniProt P0DP23). Put plainly: small molecules binding calmodulin-1 with EGTA – biochemical, small-molecule microarray, Cy5-labelled CALM1, profiling panel (AID 1111).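 Note: labelled calmodulin applied in Tris saline Tween buffer holding calcium plus EGTA and DTT.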 To be noted: Cy5-CALM1 binding fluorescence, higher = more signal.
For test [15] the target is unchanged. The test can be described thus: small molecules binding Ca-loaded calmodulin-1 – biochemical, small-molecule microarray, Cy5-labelled CALM1, plus calcium, artefact control for SMM control-protein annotation, profiling panel (AID 1112).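 Note: score merges spot fluorescence with signal to noise from triplicate slides.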 The note with it: Cy5-CALM1 binding fluorescence, higher = more signal.
Test [16] can be described thus: probe aWnt5a binding to arrayed compounds – biochemical, biotinylated probe, 635/667 nm fluorescence, primary screen (AID 1113).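 Note: score merges 667 nm fluorescence intensity with signal-to-noise per printed feature.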 The note with it: small-molecule microarray, higher = more signal.
Test [17] in a line: probe aShh binding to arrayed compounds – biochemical, biotinylated probe, 635/667 nm fluorescence, primary screen (AID 1114).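 Note: probe is biotin-labelled aShh protein from a stem cell growth factor screen; measures binding of labelled protein to compounds printed on the slide; score merges feature fluorescence at 667 nm with signal-to-noise.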 The note with it: small-molecule microarray, higher = more signal.
Test [18] can be described thus: probe aNog binding to arrayed compounds – biochemical, biotinylated probe, 635/667 nm fluorescence, primary screen (AID 1115).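 Note: probe is biotinylated aNog protein used at 0.15 µg/mL for 1 h at 4 C; z-score combines 667 nm fluorescence of each spot with its signal to noise.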 The note with it: small-molecule microarray, higher = more signal.
Test [19] deals with Torsin-1A-interacting protein 1 (Homo sapiens) (UniProt Q5JTV8). Put plainly: compound microarray binding of lysate hLAP1 – cell lysate, small-molecule microarray, COS7 lysate, 635/667 nm fluorescence, primary screen (AID 1116). The note with it: 635 nm fluorescence, higher = more signal.
For test [20], the target named is Alpha-bungarotoxin (Bungarus multicinctus) (UniProt P60615). The test can be described thus: compounds binding labelled alpha-BTX control protein – biochemical, small-molecule microarray, Alexa647 label, 635/667 nm fluorescence, artefact control for SMM control protein annotation, profiling panel (AID 1117). To be noted: alpha-BTX-A647 binding fluorescence, higher = more signal.
Alpha-bungarotoxin (Bungarus multicinctus), sequence (P60615 whole entry, looked up): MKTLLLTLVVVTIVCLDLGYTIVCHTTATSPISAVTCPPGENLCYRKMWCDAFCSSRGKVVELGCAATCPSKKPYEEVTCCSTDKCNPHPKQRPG

Follistatin-related protein 3 (Homo sapiens), sequence (O95633 whole entry, looked up): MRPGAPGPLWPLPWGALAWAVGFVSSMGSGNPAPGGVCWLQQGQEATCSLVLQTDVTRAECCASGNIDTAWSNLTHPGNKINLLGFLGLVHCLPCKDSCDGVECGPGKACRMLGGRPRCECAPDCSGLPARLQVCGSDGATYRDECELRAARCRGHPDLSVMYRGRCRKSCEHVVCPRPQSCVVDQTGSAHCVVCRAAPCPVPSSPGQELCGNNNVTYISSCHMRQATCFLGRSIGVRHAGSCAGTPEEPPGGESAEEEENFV
Fibroblast growth factor 10 (Homo sapiens), sequence (O15520 whole entry, looked up): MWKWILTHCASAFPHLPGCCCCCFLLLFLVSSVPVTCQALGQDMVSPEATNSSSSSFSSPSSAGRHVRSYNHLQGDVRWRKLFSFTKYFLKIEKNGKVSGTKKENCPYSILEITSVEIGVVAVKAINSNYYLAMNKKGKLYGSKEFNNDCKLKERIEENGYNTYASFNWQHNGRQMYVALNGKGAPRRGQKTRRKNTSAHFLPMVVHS
Dickkopf-related protein 1 (Homo sapiens), sequence (O94907 whole entry, looked up): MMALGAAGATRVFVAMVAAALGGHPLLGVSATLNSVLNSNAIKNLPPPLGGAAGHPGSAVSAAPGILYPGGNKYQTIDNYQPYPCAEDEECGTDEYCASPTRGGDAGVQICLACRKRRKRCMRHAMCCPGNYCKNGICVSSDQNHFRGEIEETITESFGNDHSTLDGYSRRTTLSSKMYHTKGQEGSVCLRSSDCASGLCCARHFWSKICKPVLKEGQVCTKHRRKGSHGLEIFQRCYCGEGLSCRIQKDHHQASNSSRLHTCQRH
Torsin-1A-interacting protein 1 (Homo sapiens), sequence (Q5JTV8 whole entry, looked up): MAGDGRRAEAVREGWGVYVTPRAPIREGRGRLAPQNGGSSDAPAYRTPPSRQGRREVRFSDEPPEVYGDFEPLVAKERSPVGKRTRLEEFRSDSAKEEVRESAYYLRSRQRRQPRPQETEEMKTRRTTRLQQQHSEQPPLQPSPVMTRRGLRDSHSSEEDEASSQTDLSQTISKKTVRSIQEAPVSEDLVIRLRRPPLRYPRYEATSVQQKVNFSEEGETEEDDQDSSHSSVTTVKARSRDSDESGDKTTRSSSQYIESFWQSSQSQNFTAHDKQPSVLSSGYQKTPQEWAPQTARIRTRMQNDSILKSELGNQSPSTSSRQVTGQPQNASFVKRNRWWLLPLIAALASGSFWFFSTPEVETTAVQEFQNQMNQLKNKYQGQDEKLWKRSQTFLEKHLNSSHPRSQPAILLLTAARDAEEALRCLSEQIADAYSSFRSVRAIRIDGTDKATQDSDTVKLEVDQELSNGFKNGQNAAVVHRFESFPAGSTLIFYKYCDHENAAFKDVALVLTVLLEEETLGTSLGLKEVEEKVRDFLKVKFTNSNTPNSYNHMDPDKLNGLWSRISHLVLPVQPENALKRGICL
Epidermal growth factor receptor (Homo sapiens), sequence (P00533 whole entry, looked up): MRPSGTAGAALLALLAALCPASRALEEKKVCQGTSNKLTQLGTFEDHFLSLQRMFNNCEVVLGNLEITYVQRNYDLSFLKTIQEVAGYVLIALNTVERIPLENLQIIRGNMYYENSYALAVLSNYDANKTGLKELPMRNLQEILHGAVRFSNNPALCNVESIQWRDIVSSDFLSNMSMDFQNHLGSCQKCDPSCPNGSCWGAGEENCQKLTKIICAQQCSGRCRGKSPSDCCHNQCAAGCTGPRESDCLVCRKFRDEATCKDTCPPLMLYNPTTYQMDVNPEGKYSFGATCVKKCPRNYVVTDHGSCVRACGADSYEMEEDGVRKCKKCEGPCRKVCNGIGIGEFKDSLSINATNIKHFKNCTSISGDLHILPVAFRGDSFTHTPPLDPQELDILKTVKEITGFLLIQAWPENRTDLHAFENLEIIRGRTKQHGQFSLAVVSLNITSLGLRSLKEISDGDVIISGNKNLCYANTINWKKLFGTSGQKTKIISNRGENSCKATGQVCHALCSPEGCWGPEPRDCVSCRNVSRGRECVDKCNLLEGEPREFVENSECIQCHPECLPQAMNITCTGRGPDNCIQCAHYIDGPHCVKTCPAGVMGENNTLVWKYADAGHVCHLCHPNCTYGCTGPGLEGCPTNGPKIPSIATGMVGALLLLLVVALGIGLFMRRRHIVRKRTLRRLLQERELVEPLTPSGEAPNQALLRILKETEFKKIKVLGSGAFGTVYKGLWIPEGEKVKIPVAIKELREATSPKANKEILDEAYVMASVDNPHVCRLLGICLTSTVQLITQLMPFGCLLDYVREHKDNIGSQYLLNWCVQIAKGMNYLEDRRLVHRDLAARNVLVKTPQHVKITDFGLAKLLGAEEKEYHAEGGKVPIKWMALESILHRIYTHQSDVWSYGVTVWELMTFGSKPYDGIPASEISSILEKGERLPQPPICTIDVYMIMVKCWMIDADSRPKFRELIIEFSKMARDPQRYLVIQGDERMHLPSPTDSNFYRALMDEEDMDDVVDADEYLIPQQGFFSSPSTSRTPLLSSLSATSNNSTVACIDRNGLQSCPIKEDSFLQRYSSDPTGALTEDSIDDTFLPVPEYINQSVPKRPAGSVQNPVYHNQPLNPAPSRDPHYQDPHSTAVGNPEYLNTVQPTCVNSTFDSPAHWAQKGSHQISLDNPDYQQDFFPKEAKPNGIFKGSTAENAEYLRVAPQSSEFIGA
Left-right determination factor 2 (Homo sapiens), sequence (O00292 whole entry, looked up): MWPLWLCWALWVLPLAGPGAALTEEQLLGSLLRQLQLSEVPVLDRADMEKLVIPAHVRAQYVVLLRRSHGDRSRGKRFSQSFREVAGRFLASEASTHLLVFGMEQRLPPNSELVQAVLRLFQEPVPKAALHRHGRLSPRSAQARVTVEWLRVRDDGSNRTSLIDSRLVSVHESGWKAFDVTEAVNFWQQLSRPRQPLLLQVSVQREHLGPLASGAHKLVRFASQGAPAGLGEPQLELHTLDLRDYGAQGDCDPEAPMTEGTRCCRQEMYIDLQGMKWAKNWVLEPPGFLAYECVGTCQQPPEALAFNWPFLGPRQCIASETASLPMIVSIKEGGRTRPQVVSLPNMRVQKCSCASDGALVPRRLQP

In the case of `O=C1O[C@H](c2ccccc2)[C@H](c2ccccc2)N2[C@H]1[C@@H](C(=O)Nc1nc3ccccc3s1)[C@]1(C(=O)Nc3ccc(C#CC4=CCCCC4)cc31)[C@H]2c1ccc(OCCO)cc1`, the composite z-score was 0.956 in test [1]; -0.004 in test [2]; 0.54 in [3]; 1 in [5]; 1.3 in test [6]; 0.202 in [7]. Also, the composite z-score was determined as 0.891 in test [8]; 0.779 in test [9]; 0.881 in test [10]; 0.945 in [11]; 0.56 in test [13]; 1.36 in test [14]. The composite z-score in test [15] is 0.536; in [16], -0.176; in test [17] it was -0.188; in test [18], 1.37; in test [19] it was -0.513; in test [20], 2.12. The z-score in test [4] is -0.718 (inactive); in test [12], -1.91.

As for `COc1ccc([Si](C)(C)[C@@H]2[C@@H](CC(=O)N3Cc4ccccc4C[C@H]3CO)O[C@]3(C(=O)N(Cc4cccc(N5C(=O)COc6ccccc65)c4)c4ccccc43)[C@H]2C)cc1`, the composite z-score in [1] is 0.321; in test [2], 0.542; in [3], -0.602; in [5], 0.904; in test [6], 0.901; in test [7], 0.925. Also, the composite z-score in test [8] stood at 1.13; in test [9], 1.01; in test [10] it was 0.729; in [11], 1.2; in [13], 0.806; in test [14], 1.39. Further, the composite z-score in test [15] is 0.0626; in test [16] it was -0.103; in [17], -0.214; in [18] it was -0.253; in test [19], 0.875; in [20], 0.875. Also, the z-score was -1.82 (inactive) in test [4] and -3.61 in test [12].

For the compound `COCCn1c(C(=O)N2CCCC2)cc2c1C[C@H]1CN(C(=O)c3ccccc3)[C@@](Cc3ccc(OC)cc3)(C(=O)OC)[C@@H]21`, the composite z-score in test [1] was 0.994; in [2], 1.41; in [3], 1.44; in [5], 0.344; in test [6], 0.194; in [7], -0.224. For the same compound, the composite z-score in test [8] is 0.682; in test [9], -0.223; in test [10], 1.06; in [11], 0.279; in test [13] it was -0.464; in test [14], 2.67. The composite z-score in [15] is 1.33; in test [16] it was 0.0365; in test [17], 0.21; in test [18], -0.401; in test [19], 3.21; in [20], 0.626. Further, the z-score is -1.82 (inactive) in test [4] and -1.62 in test [12].

Turning to `CCOC(=O)C1=CC[C@@H](c2cccc(Cl)c2)N(S(=O)(=O)c2ccc(C)cc2)[C@H]1c1ccc(C#N)cc1`, the composite z-score is 1.06 in test [1]; 0.855 in test [2]; 0.252 in test [3]; 0.841 in [5]; 1.32 in test [6]; 0.36 in test [7]. In addition, the composite z-score in test [8] came to 1.41; in [9], 0.49; in [10] it was 0.582; in test [11], 1.41; in test [13] it was 0.838; in test [14], 1.55. Besides, the composite z-score in [15] turned out to be 0.736; in test [16], 0.0266; in test [17] it was 0.0638; in test [18] it was 0.978; in [19], 1.32; in [20], 1.39. For the same compound, the z-score in test [4] was -0.201 (inactive); in test [12] it was -1.95.

As for `OCCCc1cc[n+](Cc2cccc(OC(F)(F)F)c2)cc1`, the composite z-score in [1] stood at 1.67; in test [2] it was 0.237; in [3] it was 0.526; in test [5] it was 0.0895; in test [6], 0.873; in [7], 0.0648. Moreover, the composite z-score in test [8] is 1.03; in test [9], 0.346; in test [10] it was 1.14; in test [11], 1.47; in [13], 0.208; in test [14], 0.66. Further, the composite z-score in test [15] is 0.56; in test [16], -0.0758; in test [17], 0.199; in test [18], 0.134; in test [19], 0.925; in test [20], 0.718. Besides, the results for the z-score in [4] and in [12] were -0.109 (inactive) and 0.242, respectively.
